Screening results from PubChem BioAssay.
PKM2 activator: qHTS Assay for Activators of Human Muscle isoform 2 Pyruvate Kinase | Pyruvate kinase PKM (Homo sapiens), P14618 | purified PKM2, Kinase-Glo ATP luminescence, activation; response scale: 0% is enzyme alone, no compound | Potency, µM (series often up to 57.5 µM), without a hit: at the top dose activation, actives largely listed as activators | 0.34% of 260,000 active | AID 1631, 2009; further: potency means the concentration at half of the fitted maximal effect; nearly all actives have a fitted effect of over 55% in size
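Kinase-Glo luminescence reports ATP generated from ADP (0.1 mM) and PEP (0.5 mM) by purified hPK-M2 after 1 h at room temperature, pH 7.2 imidazole buffer; intermediate enzyme activity allows detecting inhibitors and activators.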
GALK inhibitor: qHTS Assay for Inhibitors of Human Galactokinase (GALK) | P51570 | Purified GALK, Kinase-Glo residual ATP luminescence | Potency, µM (titrated, usually from 57.5 µM), for the others: at the highest dose activity change, negative = inhibition, hits mostly inhibitors | 0.007% of 270,000 active | AID 1868, 2009; further: potency means the concentration at half of the fitted maximal effect
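Compounds were pin-transferred into ATP buffer (35 uM final), then GALK plus galactose (5 nM, 100 uM final) was added. After 1 h at room temperature, Kinase-Glo Plus was added and luminescence read after 10 min.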
TrxR1 substrate: qHTS Assay for Substrates of Mammalian Selenoprotein Thioredoxin Reductase 1 (TrxR1): qHTS. purified TrxR1 substrate turnover, NADPH consumption readout. Potency, µM (highest dose often 114 µM), for inactives: at the top dose activity change, negative = substrate turnover. AID 588456, 2011. Thioredoxin reductase 1, cytoplasmic (Rattus norvegicus), O89049. 0.01% of 390,000 active; further: potency means the concentration at half of the fitted maximal effect; nearly all actives have a fitted effect of over 50% in size
Target sequence (O89049 whole entry, looked up): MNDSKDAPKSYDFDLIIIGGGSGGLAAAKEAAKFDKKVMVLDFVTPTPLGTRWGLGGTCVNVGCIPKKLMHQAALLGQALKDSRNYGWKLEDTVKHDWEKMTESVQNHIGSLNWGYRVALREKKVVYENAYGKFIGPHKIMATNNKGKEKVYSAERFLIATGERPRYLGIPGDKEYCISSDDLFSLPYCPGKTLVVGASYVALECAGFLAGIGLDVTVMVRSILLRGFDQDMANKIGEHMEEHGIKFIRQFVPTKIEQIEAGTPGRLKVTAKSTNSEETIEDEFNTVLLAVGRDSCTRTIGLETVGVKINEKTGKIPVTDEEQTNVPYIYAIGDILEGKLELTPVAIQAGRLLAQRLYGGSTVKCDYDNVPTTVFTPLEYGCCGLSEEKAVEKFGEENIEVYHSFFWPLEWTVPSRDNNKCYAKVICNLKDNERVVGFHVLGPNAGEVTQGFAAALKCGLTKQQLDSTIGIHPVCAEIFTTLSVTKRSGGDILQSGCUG
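Rat TrxR1, dispensed at 90 nM, was prereduced with 400 uM NADPH (final) for 5 min at ~22 deg C, then incubated with compound 15 min before 400 uM selenite. A first-read NADPH fluorescence drop versus no-compound background flagged substrates.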
PI4K2A block: qHTS for small molecular inhibitors of PI4K2A; Phosphatidylinositol 4-kinase type 2-alpha (Homo sapiens), Q9BTU6; purified PI4K2A, ADP-Glo luminescence, 1 h; hits give low values; activity change, negative = inhibition, % at 76.9 µM; 0.13% of 420,000 active; in the data active means activity change below about -50%; inconclusive means mostly about -30% to -49%;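 further: -100% = wells without enzyme as full effect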
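In this quantitative HTS, ADP production by PI4K2A was quantified luminescently after 1 h at ambient temperature; 100 microM adenosine served as plate-quality control.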
TrxR1 inh: qHTS Assay for Inhibitors of Mammalian Selenoprotein Thioredoxin Reductase 1 (TrxR1): qHTS. Thioredoxin reductase 1, cytoplasmic (Rattus norvegicus), O89049. recombinant rTrxR1, NADPH fluorescence consumption, selenite substrate. Potency, µM (highest dose often 114 µM), inactives show at the highest dose activity change, negative = inhibition, most hits filed as inhibitors. 1% of 390,000 active. AID 588453, 2011; further: potency means the concentration at half of the fitted maximal effect; nearly all actives have a fitted effect of over 65% in size
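Rat TrxR1 (90 nM in the dispensed reagent) was pre-reduced with 400 uM NADPH for 5 min at room temperature, then incubated with compound for 15 min. After 400 uM selenite was added, NADPH fluorescence (Ex 340/Em 450 nm) was followed for 8 min.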
* = called active by the depositor; i = inactive; ? = inconclusive; · = no result given; [ ] = another dose, or the depositor's remark. An excerpt weighted towards active compounds, which were near 1.2% of everything screened. Unless noted, the call rests on the fitted dose curve; in most records, active means well fitted curve in the direction sought with a large enough effect; inconclusive means small, poorly fitted or top-dose-only effect, or another doubt; inactive means no such curve, though single readings can be large; an effect the other way counts as inactive or inconclusive. Unless noted, on the % scale 0 is the no-effect control and ±100 the full control effect.

SMILES	PKM2 activator	GALK inhibitor	TrxR1 substrate	PI4K2A block	TrxR1 inh
O=C(CSc1ccc(-c2ccco2)nn1)Nc1ccc(F)cc1	29.5%	4.0%	8.1%	-2.6	31.6µM*
COc1ccc(C(=O)C(CCCCC(CN(C)C)C(=O)c2ccc(OC)cc2)CN(C)C)cc1 (stereo unspecified)	-3.8%	·	-0.9%	4.2	-19.1%
CCc1oc2c(C)c(O)ccc2c(=O)c1-c1ccc2ccccc2n1	-5.2%	5.6%	3.9%[57.1 µM]	-51.6*	4.9%[57.1 µM]
CN(Cc1ccccc1F)C(=O)Cn1c(-c2cncs2)nc2ccccc21	·	·	·	-4.4	·
Cc1cc(C)c2c(=O)n(CC(=O)N3CCC(Cc4ccccc4)CC3)sc2n1	1.58µM*	-1.6%	·	·	·
COc1cccc(-c2nc(CS(=O)CC(=O)NCCc3ccccc3)c(C)o2)c1 (stereo unspecified)	·	-8.0%	-6.6%	-16.2	28.2µM*
O=[N+]([O-])c1ccc(Sc2nnnn2-c2ccccc2)nc1	17.8µM*	5.5%	-1.6%[57.1 µM]	23.6	12.6µM*
COc1ccc(CCCc2nnc(SCC(=O)Nc3ccc(C)cc3)o2)cc1C	·	·	1.4%[57.1 µM]	-2.3	16.7%[57.1 µM]
COc1ccc(NC(=S)NC(NC(=O)c2ccccc2Cl)C(Cl)(Cl)Cl)c([N+](=O)[O-])c1 (stereo unspecified)	6.9%	-1.8%	3.5%	0.3	-24.7%
Cc1cc(C2C(C#N)=C(N)SC(N)=C2C#N)c(C)s1	2.2%	-0.8%	-4.6%	-0.5	31.6µM*
O=C1C(=O)c2cccnc2-c2ncccc21	·	·	·	-73.8*	·
O=C(Oc1oc(-c2ccco2)nc1C=Nc1ccccc1)c1ccco1	-0.5%	1.4%	21.5%[57.1 µM]	-7.3	2.24µM*
COc1cccc(NS(=O)(=O)c2ccc3c(c2)CC(=O)N3)c1	·	·	-2.5%	-4.1	-2.9%
CC(C)C(Cl)=NOC(=O)Nc1ccc(S(N)(=O)=O)cc1	·	·	2.7%[11.4 µM]	11.4	0.794µM*
COC/C=C/C1=CC2=CC(=O)C(C)(OC(=O)C3CCCC3)C(=O)C2=CO1 (stereo unspecified)	-1.8%	-1.9%	10.0%[57.1 µM]	-26.9	12.6µM*
CC(=O)N1CCc2c(sc(NC(=O)c3ccc([N+](=O)[O-])o3)c2C#N)C1	-19.6%	7.3%	-20.6%	-5.7	?
Cc1ccc(CNC(=O)c2cn(C3CCCCC3)c(=O)c3c2c2ccccc2n3C)o1	?	0.3%	11.8%	-7.4	3.98µM*
COC(=O)[C@H](Cc1ccccc1)NP(=O)(OC)[C@@H](C)NC(=O)OCc1ccccc1 (stereo partly specified)	·	·	·	3.5	·
CCS(=O)(=O)c1c([N+](=O)[O-])ncn1C	-9.0%	1.0%	2.9%	-3.0	0.794µM*
C/C(=N\NC(=S)NCc1ccccc1)c1ccccc1	1.9%	2.3%	-0.3%	2.5	15.6%
O=C(O)C1CCN(C(=O)c2ccccc2Cl)CC1	3.6%	-1.7%	3.6%[57.1 µM]	5.9	21.1%[57.1 µM]
CC1(C)CC(=O)C2=C(C1)NC(SCC(=O)Nc1ccccc1)=C(C#N)C2c1ccco1 (stereo unspecified)	6.8%	0.2%	1.6%[57.1 µM]	-0.6	0.1%[11.4 µM]
O=C1/C(=C/c2cccs2)SC(=S)N1NS(=O)(=O)c1ccccc1	-0.3%	-12.3%	-12.3%	4.0	-26.4%
C=CCSc1ncnc2c1oc1nc3c(cc12)COC(C)(C)C3	5.6%	-2.8%	5.7%[11.4 µM]	-1.9	22.6%[11.4 µM]
O=C(Nc1cccc(O)c1)c1noc2c1CCCCC2	-13.9%	4.4%	3.6%	-25.1	5.8%
SMILES	PKM2 activator	GALK inhibitor	TrxR1 substrate	PI4K2A block	TrxR1 inh
O=C(N/N=C/c1ccc(N2CCCCC2)o1)c1ccccc1[N+](=O)[O-]	?	2.6%	-1.7%	-0.2	10µM*
O=C1C=CC(=O)N1c1ccc2c(c1)C(NC(=O)C(F)(F)F)c1ccccc1-2 (stereo unspecified)	·	·	3.7%	16.4	1.78µM*
O=C(O)c1ccc(/C=C2\SC(=S)N(Nc3ccccc3)C2=O)cc1	0.4%	-8.7%	-7.9%	-8.7	50.1µM*
Nc1c(C(=O)NC2CC2)sc2nc3c(c(-c4ccco4)c12)CC/C3=C/c1ccco1	-6.1%	2.5%	-13.5%	-74.0*	?
CCOc1ccc(N/C(=C(/C(Cl)=C(Cl)Cl)[N+](=O)[O-])n2cncn2)cc1	-6.6%	-0.4%	·	·	·
Cc1cc(N2CCN(c3cccc(C(F)(F)F)c3)CC2)n2nc(-c3ccccc3C)nc2n1	·	·	-1.5%	7.0	38.8%
Cc1ccc(NS(=O)(=O)c2c(C)nc3sccn3c2=O)cc1	10µM*	·	-2.5%[57.1 µM]	-7.7	5.4%[57.1 µM]
O=[N+]([O-])c1ccccc1/C=C/C=Nn1c(-c2ccc(F)cc2)n[nH]c1=S	·	·	·	1.4	·
CCC(=O)OCCNc1cc(Sc2nccn2C)c2nonc2c1[N+](=O)[O-]	?	-1.6%	-7.4%	4.3	0.282µM*
CCCc1cc(=O)oc2cc(C)cc(OCC(=O)Nc3ccccn3)c12	·	-5.5%	17.3%	3.4	27.1%
COc1ccc(CCNC(=O)c2ccc3c(c2)N(Cc2ccc(Cl)cc2)C(=O)c2ccccc2S3)cc1OC	·	·	2.0%[57.1 µM]	-9.3	19.1%[57.1 µM]
O=C1CCC[C@H]2C[C@H](NCc3ccc(F)cc3F)CC[C@]23CCCN13	·	·	·	-4.9	·
Cn1cccc1CC(=O)NN=C/C=C\c1ccco1	·	·	·	-52.2*	·
O=C(O)c1ccccc1Nc1cc(Cl)c2nonc2c1[N+](=O)[O-]	2.7%	1.5%	-13.9%	?	1.58µM*
O=C1/C(=C/c2ccc(O)c(O)c2)SC(=S)N1Nc1ccccc1	2.0%	-3.5%	-5.2%	-11.2	-1.8%
CCOC(=O)CSc1nnc(NCC(=O)OC)c(=O)[nH]1	9.9%	1.5%	2.6%	-4.4	10µM*
CC#CCN1c2ccccc2[C@]23C[C@@H](C(=O)OC)N(S(=O)(=O)CCCC)C2=NC(C(=O)OC)=C(C(=O)OC)[C@H]13	-2.7%[11.5 µM]	·	·	·	·
CNS(=O)(=O)c1ccc2nc(NC(=O)/C=C/c3ccco3)sc2c1	17.7%	-0.9%	9.6%[57.1 µM]	-61.5*	?
CC(=O)N(O)c1ccc(/C=C2\C=Cc3ccccc32)cc1	·	·	-5.3%	·	-6.3%
CCNC(=O)c1c(NC(=O)c2nc(S(=O)(=O)CC)ncc2Cl)sc2c1CCCC2	·	·	-8.7%	-6.6	14.1µM*
Cc1cccc(OCCOc2ccccc2C=C(C#N)C#N)c1	5.2%	0.3%	1.3%	53.5	2.82µM*
Cc1cccc(N2CCN(C(=O)Cn3sc4nc(C)cc(C)c4c3=O)CC2C)c1 (stereo unspecified)	?	0.4%	2.9%[57.1 µM]	-4.5	-40.7%
COc1cccc(CNC(=O)C2CCN(S(=O)(=O)c3ccc4c(c3)NC(=O)CO4)CC2)c1	·	3.6%	2.6%	0.8	12.8%
